# PubChem BioAssay (NCATS)
# “And” between values parts separate entries of the source, which are not always exact repeats. Identical values can stand only once. Results filed as inconclusive are left out. The source made the active and inactive calls. The call rests on the fitted dose curve; in most records, active means well fitted activation curve with a large enough effect; inconclusive means small, poorly fitted or top-dose-only effect; inactive means no such curve, though single readings can be large or run the other way.
# Biological target: Cellular tumor antigen p53 (Homo sapiens) (UniProt P04637)
# Sequence (P04637 whole entry, looked up): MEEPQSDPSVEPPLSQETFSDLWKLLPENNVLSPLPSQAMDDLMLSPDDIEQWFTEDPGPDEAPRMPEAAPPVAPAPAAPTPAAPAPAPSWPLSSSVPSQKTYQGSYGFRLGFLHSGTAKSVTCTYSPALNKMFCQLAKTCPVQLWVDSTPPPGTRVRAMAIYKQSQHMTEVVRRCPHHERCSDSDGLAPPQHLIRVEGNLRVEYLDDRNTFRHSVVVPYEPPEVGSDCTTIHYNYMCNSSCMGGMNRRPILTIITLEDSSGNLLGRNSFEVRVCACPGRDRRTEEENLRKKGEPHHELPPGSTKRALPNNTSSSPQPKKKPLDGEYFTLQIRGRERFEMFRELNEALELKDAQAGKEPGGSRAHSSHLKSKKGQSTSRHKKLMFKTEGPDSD
# Test: Primary qHTS for small molecule compounds that upregulate eGFP-tagged delta133p53alpha (in N-terminal) cells. (AID 2060322); further: nearly all actives have a fitted effect of over 75% in size;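 on activation: cells pre-induced with doxycycline then dosed without doxycycline; series mostly up to about 56 µM; 0% = DMSO vehicle and 100% = reference activator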
# Settings: NCI-H358 eGFP-delta133p53alpha fluorescence, 24 h; activation: stronger effect = higher value
# How it was run: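 NCI-H358 cells pre-induced 24 h with 10 ng/ml doxycycline for eGFP-delta133p53alpha, plated dox-free and exposed 24 h at 37C to titrated compounds. Fixed, Hoechst-stained; gated GFP peak intensity by laser scanning cytometry, normalized to DMSO (0%) and 57.5 uM 5-azacytidine (100%).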
# Potency means the concentration at half of the fitted maximal effect.
SMILES,activation,Potency
CCCOC(=O)c1ccc(N)cc1,0% (inactive),
CN1C(=O)c2ccccc2C1=O,7.53% (inactive),
O=C1c2c(O)cccc2[C@@H]([C@@H]2O[C@H](CO)[C@@H](O)[C@H](O)[C@H]2O)c2cc(CO)cc(O)c21,-15.3% (inactive),
COc1ccc2cc1Oc1cc3c(cc1OC)CC[N+](C)(C)[C@H]3Cc1ccc(cc1)Oc1c(OC)c(OC)cc3c1[C@@H](C2)[N+](C)(C)CC3,13% (inactive),
CNC(=O)c1c(I)c(NC(C)=O)c(I)c(C(=O)O)c1I,-8.47% (inactive),
CN(C)CCOc1ccc(C(=C(CCCl)c2ccccc2)c2ccccc2)cc1,17.8% (inactive),
NCCC(O)(P(=O)(O)O)P(=O)(O)O,-6.21% (inactive),
CC(=O)N[C@H]1[C@@H]([C@H](O)[C@H](O)CO)OC(C(=O)O)=C[C@@H]1N=C(N)N,-10.7% (inactive),
Cc1ccccc1N=Nc1ccc(N=Nc2c(O)ccc3ccccc23)c(C)c1,-17.5% (inactive),
Cc1c[nH]c(C=C2C(=O)Nc3ccccc32)c1CCC(=O)O,,24.3 µM (active)
Cc1sccc1Br,7.53% (inactive),
CC1(C)S[C@@H]2[C@H](N=CN3CCCCCC3)C(=O)N2[C@H]1C(=O)O,-11.9% (inactive),
NCCNc1cccc2ccccc12,24.3% (inactive),
N=C(N=C(N)N)N1CCOCC1,1.67% (inactive) and -4.92% (inactive),
O=C(O)C1(C(=O)O)CCC1.[NH2-].[NH2-].[Pt+2],0.565% (inactive),
Oc1cn2c(n1)Nc1ccc(Cl)c(Cl)c1C2,-8.37% (inactive),
OC(CCCN1CCCCC1)(c1ccccc1)c1ccccc1,-16.4% (inactive),
CC(C)c1cc2c(cc1S(=O)(=O)O)[C@@]1(C)CCC[C@@](C)(C(=O)O)[C@@H]1CC2,-22% (inactive),
O=c1[nH]c(=O)n([C@H]2C[C@@H](O)[C@@H](CO)O2)cc1C=CBr,11.1% (inactive),
CCc1ccc(C=C2SC(=S)NC2=O)cc1,32.5% (inactive),

SMILES,activation,Potency
C[C@@H]1CN(CCCn2c3ccccc3c3ccccc32)C[C@H](C)N1,16.4% (inactive),
COC(=O)c1ccc(O)cc1,7.34% (inactive),
COc1ccc(-c2cc(C(F)F)nn2-c2ccc(S(N)(=O)=O)cc2)cc1F,-21.8% (inactive),
CC(=O)N(CC(O)CO)c1c(I)c(C(=O)NCC(O)CO)c(I)c(C(=O)NCC(O)CO)c1I (centres undefined),-16.7% (inactive),
C=CC(=O)Nc1cccc(Nc2nc(NC3CCC(N(C)C)CC3)nc3c2ncn3C(C)C)c1 (centres undefined),,4.85 µM (active)
CC(C)(C)c1nnc(NS(=O)(=O)c2ccc(N)cc2)s1,-16.7% (inactive),
CCN(CC)CCOC(=O)C(Cc1cccc2ccccc12)CC1CCCO1 (centres undefined),-0.837% (inactive),
Oc1c(I)cc(Cl)c2cccnc12,-2.51% (inactive),
NC(=O)C1(N2CCCCC2)CCN(CCCN2c3ccccc3CCc3ccc(Cl)cc32)CC1,3.35% (inactive),
C[N+](C)(C)CC(O)CC(=O)[O-] (centres undefined),7.53% (inactive),
CCCCOc1ccc(OCCCN2CCOCC2)cc1,22.6% (inactive),
CCCCCCCCCCC(CO)CCCCCCCC (centres undefined),16.4% (inactive),
CC(NC(=O)c1ccccc1N=Cc1c(O)ccc2ccccc12)c1ccccc1 (centres undefined),,43.2 µM (active)
COc1cc(C(=S)N2CCOCC2)cc(OC)c1OC,-16.4% (inactive),
CC(=O)c1cc2ccccc2s1,6.21% (inactive),
Cc1cccc(C)c1NC(=O)c1ccccc1C(=O)O,28.5% (inactive),
COC(=O)c1cc(Cl)c(NC(C)=O)cc1OC,11.9% (inactive),
NS(=O)(=O)c1cc2c(cc1Cl)CN(C1CCCCC1)C2=O,20.9% (inactive),
CCCCC(=O)O[C@]1(C(=O)CO)CC[C@H]2[C@@H]3CCC4=CC(=O)CC[C@]4(C)[C@H]3[C@@H](O)C[C@@]21C,29.3% (inactive),
